Laboratory results published in PubChem BioAssay (NCI).
Where “and” joins values, the source holds several entries; their conditions need not be identical. Equal values may be shown once. About 79,000 compounds went through this panel and 15% of them were active in at least one assay; those are over-represented in the sample as a whole. A number with no mark means an inactive call. Calls of active or inactive are those of the source. No stated cut-off is given here; in the data, active means growth inhibition above about 70%; inactive means the rest.

What was measured:
[1] = NCI Yeast Anticancer Drug Screen. Data for the rad50 strain (AID 155);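 further: 0% = growth of vehicle-only cultures of the same strain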; details: S. cerevisiae rad50 strain growth inhibition; at 50.0 µM; active compounds read high
Summary of the method: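 Cells are treated with compound, grown, and their growth is then scored against vehicle-only cultures of the same repair-deficient yeast strain.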

[2] = NCI Yeast Anticancer Drug Screen. Data for the mec2-1 strain (AID 157); details: S. cerevisiae mec2-1 strain, at 50.0 µM, active compounds read high
Summary of the method: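 Using mec2-1 yeast: add compound, measure growth, express inhibition versus vehicle-treated cultures.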

[3] = NCI Yeast Anticancer Drug Screen. Data for the sgs1 mgt1 strain (AID 161);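 further: 0% = growth of cultures given vehicle only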; details: S. cerevisiae sgs1 mgt1 strain, at 50.0 µM, active compounds read high
Summary of the method: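 Compounds are added to genetically altered yeast, and growth is compared with cultures given vehicle alone to give percent inhibition.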

[4] = NCI Yeast Anticancer Drug Screen. Data for the cln2 rad14 strain (AID 165);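 further: 0% = growth equal to vehicle treated cultures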; details: S. cerevisiae cln2 rad14 strain, at 50.0 µM, active compounds read high
Summary of the method: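 Yeast strain cln2 rad14, bearing defects in cell cycle control and DNA repair, serves as the test system; values reflect growth inhibition compared with vehicle.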

[5] = NCI Yeast Anticancer Drug Screen. Data for the bub3 strain (AID 167); details: S. cerevisiae bub3 mutant strain, at 50.0 µM, active compounds read high
Summary of the method: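 Part of a panel of yeast mutants defective in DNA damage repair or cell cycle regulation. Each strain is grown with compound, and inhibition is calculated relative to solvent-treated cultures.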

[6] = NCI Yeast Anticancer Drug Screen. Data for the mlh1 rad18 strain (AID 175); details: S. cerevisiae mlh1 rad18 strain growth inhibition; at 50.0 µM; active compounds read high
Summary of the method: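 Steps: expose repair-defective yeast to compound; measure growth; express inhibition against vehicle-treated controls.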

Compound | growth inhibition [1] | growth inhibition [2] | growth inhibition [3] | growth inhibition [4] | growth inhibition [5] | growth inhibition [6]
CC(=O)NNC(=O)C(Cl)Cl | 5.45% | -3.75% | 8.45% | 8% | 4.15% | 25.4%
COc1cccc(C=C(C#N)C#N)c1OC | -9.8% | -8.05% | -3.35% | 5.05% | -3.8% | 4.5%
Cc1ccc(C(C)(C)C)c(OP(=S)(S)Oc2cc(C)ccc2C(C)(C)C)c1.[Pb] | 5.9% | -1.85% | -1.3% | 9.7% | -13.7% | 7.3%
CCN1CC2(C)CCC(OC)C34C5CC6CCC(O)(C5C(=O)O6)C(C(O)C23)C14 (stereo not given) | -9.45% | -44% | 2% | -0.5% | -34.1% | -57.7%
CCOC(=O)C(Br)C(C)Br (stereo not given) | -13.4% | -39.5% | -23.1% | 7.1% | -9.65% | -22.5%
O=C([O-])CC(=O)[O-].[Cu+2].[OH3+].[OH3+] | 24.9% | 11.2% | 12.2% | -19.6% | -9.35% | 6.1%
CCNP(=S)(OCC)OCC | -9.2% | 3.15% | 5.05% | -3.9% | -2.7% | -4%
O=C(O)c1ccccc1 | -11.1% and -31.2% | -0.2% and -17.9% | -14.8% and 33.1% | -10.7% and -12% | -20.5% and -3.8% | -38.4% and 10.8%
N#Cc1ccc(NN=O)cc1 | 15.9% | -3.15% | 10.4% | -0.2% | 25% | 28.1%
CCOC(=O)N=C=O | -17.8% | 4.7% | -15.7% | 11.9% | -3.1% | -1.85%
CC(=O)Nc1nccs1.CC(=O)Nc1nccs1.[Cl][Pt][Cl] | 9% | 5.25% | 8.8% | -1.55% | -1.45% | 5.1%
[Cl][Pt][Cl].[NH-]NC(=O)c1ccncc1 | 8.65% | 5.8% | -3.55% | -17.1% | 2.35% | -2%
Nc1nc(N)[nH]c(=O)n1 | -20.1% | -12.5% | -39% | -29.4% | -36.4% | -40%
CSCCC(N)P(C)(=O)O (stereo not given) | -16.4% | -37.5% | -15.7% | 1.5% | -46.1% | -17.5%
CC[As](CC)SC(CC[C@@H](C)C1CC[C@@]2(C)C3=C(CC[C@]12C)[C@@]1(C)CC[C@H](O)C(C)(C)[C@@H]1CC3)C(C)C (stereo not given in full) | 3.95% | 17.6% | -8.15% | -21.1% | -1.55% | -25.6%
CCCCCCCC(=O)O.[Pb] | 3.55% | 5.55% | 3% | 13.9% | -6% | 14.8%
COc1ccc(CCN(C)Cc2cccc(OC)c2OC)cc1OC | -17.1% | -5.85% | -3.85% | -0.95% | -16.1% | -2.1%
Nc1ncnc2c1c(Cl)cn2C1OC(CO)C(O)C1O (stereo not given) | 10.1% | 15.2% | 12% | 32.4% | 19.2% | 26.4%
CCCN(CCC)C(=O)[S-].CCCN(CCC)C(=O)[S-].[Ni+2] | 35% | -6.25% | 33.4% | -38.6% | 2.7% | -3.5%
CCCC1NCCOC1(O)c1ccccc1 (stereo not given) | -11.2% | -8.35% | -1% | -16.4% | 3.35% | -33.8%
CN1C(=O)C2(Cc3cn(C45CC67SSC(CO)(C(=O)N6C4Nc4ccccc45)N(C)C7=O)c4ccccc34)SSC1(CO)C(=O)N2C (stereo not given) | 90.2% (active) | 90.3% (active) | 90.3% (active) | 89.2% (active) | 90.8% (active) | 89.8% (active)
CN1CCC23c4c5cc(-c6cc7c8c(c6O)OC6C(O)C=CC9C(C7)N(C)CCC896)c(O)c4OC2C(O)C=CC3C1C5 (stereo not given) | -5.2% and 0.8% | -10.7% and -11.2% | 1.9% and 2.85% | -13.2% and 4.85% | -4.45% and 7.4% | -4.8% and 1.75%
O.O.O=C(O)CC(=O)O.[NH-]C1CCCCC1[NH-].[Pt+2] (stereo not given) | -25.4% | -5.3% | -20.4% | -18.9% | 2.75% | -28.6%

Compound | growth inhibition [1] | growth inhibition [2] | growth inhibition [3] | growth inhibition [4] | growth inhibition [5] | growth inhibition [6]
CCC(C)C1NC(=O)C2CCCN2C(=O)C(CC2CO2)OC(=O)CCNC(=O)C(C)N(C)C(=O)C(C(C)C)N(C)C1=O (stereo not given) | 55.1% | 5.15% | 41.2% | 31.6% | 36% | 28.8%
CC(=O)C1C(c2ccccc2)C2(C)OC(=O)C(C#N)C12C (stereo not given) | -17.6% | 18.9% | 9% | 32.3% | 21.8% | 33.2%
O=C(Cc1ccccc1)Nc1ccc(Cl)cc1C(=O)c1ccccc1 | 1.95% | 44.2% | 40.1% | -18.3% | 23.1% | 36.7%
NC(=O)c1ccc([As](O)O)cc1N | -0.05% | -4.9% | -12.5% | -4.75% | -11.5% | -9.1%
CCCCP(=O)(CCCC)CCCC.CCCCP(=O)(CCCC)CCCC.CCCCP(=O)(CCCC)CCCC.CCCCP(=O)(CCCC)CCCC.[Ce+3].[O-][Cl+3]([O-])([O-])O | 43.9% | 36.3% | 30.6% | 33.9% | 62.1% | 42.4%
CN1CCCC(OC(=O)C(c2ccccc2)C2(O)CCCC2)C1 (stereo not given) | 30.6% | -9.55% | 27.1% | -27.9% | -1.85% | 16.8%
CCN1C[C@]2(COC)[C@H](O)C[C@H](OC)[C@]34C1[C@H]([C@H](OC)[C@H]23)[C@]1(OC(C)=O)[C@H]2[C@@H](OC(=O)c3ccccc3)[C@](O)(C[C@H]24)[C@@H](OC)[C@@H]1O | 14.6% | -4% | 5.8% | -6.85% | 24.9% | -69.3%
CC(=O)OC1CCC2(C)C(=CCC3C2CCC2(C)C(Oc4ccccc4)CCC32)C1 (stereo not given) | -42.7% | -28.4% | -33.6% | 3.55% | -28.4% | -46.1%
N#CC1C(=O)c2ccccc2C1=O | -1.4% | 4.15% | 1.6% | -3.35% | 12.8% | -1.85%
O=C=Nc1cccc(S(=O)(=O)F)c1 | 56.8% | 4.15% | 26% | 28.4% | 33.9% | 11.9%
O=C(O)CC1NCc2cc3ccccc3nc21 (stereo not given) | 6.4% | -13.2% | -17.2% | 10% | -0.8% | 16.6%
O=C(O)c1ccc(I)cc1.[Ni] | 82.8% (active) | 5.7% | 57.1% | 8.85% | 85% (active) | 30%
CN(C)NP(c1ccccc1)c1ccccc1 | -2.55% | -3.8% | -5.95% | -6.1% | -18.2% | 1.1%
CCOP(=O)(CC)C(Cl)(Cl)Cl (stereo not given) | 2.4% | -18.5% | -5.95% | -24.1% | 6.05% | -2.2%
CC(C)(C)C(=O)CC(=O)C(C)(C)C.[Cl][Sb]1([Cl])[c]2ccccc2Cc2cccc[c]21 | -1.05% | 23.9% | 20.1% | -13.8% | 0.75% | 8.95%
NC(N)=NCCCCCCCCCCN=C(N)N | 0.45% | -20.2% | -6.05% | 8.4% | -2.35% | -10.3%
C1CC[N-]CC1.CC(=N\O)/C(C)=N/O.CC(=N\O)/C(C)=N/O.N#C[CH-]CC#N.[Co+2] | 31.4% | 19.2% | 25.3% | -19.4% | 28.5% | 38.9%
CCCCCC[C@@H](O)[C@@H]1C2=C(C[C@H]([C@H](O)[C@@H]3CC=CC(=O)O3)CC3=C(C(=O)OC3=O)[C@@H]1O)C(=O)OC2=O | 20.6% | 2.75% | 26.7% | 9.5% | 16.7% | 19.6%
COc1ccc2nc3cc(Cl)ccc3c(NCCCSCCCl)c2n1 | 95.4% (active) | 80% (active) | 94.3% (active) | 78.4% (active) | 71.3% (active) | 92.2% (active)
CC(=O)O[C@H]1CCC2[C@@H]3CC[C@]4(C)CC(=O)C=C[C@]4(C)C3CC[C@@]21C (stereo not given in full) | 84.7% (active) | 90.5% (active) | 88% (active) | 85.1% (active) | 87.1% (active) | 89.3% (active)
OCC1OC(n2cnc3cc(Cl)c(Cl)cc32)C(O)C1O (stereo not given) | -1.1% | 13.8% | 21.9% | -19.5% | 6.4% | 5%
N#CC(C#N)=Cc1ccco1 | -7.95% | 6.15% | 24.7% | -42.4% | -3.85% | 5.5%
